Results taken from PubChem BioAssay AID1159580 (chemical genetic matrix, 2015).
“And” between values parts separate entries of the source, which are not always exact repeats. Identical values can stand only once. Hit rate of the full screen: of about 5,500 compounds, about 2,000 (36%) were called active. Inconclusive results (about 18%) are left out. No stated cut-off is given here; in the data, active means normalized growth mostly below about 0.91 (no sharp cut-off); inconclusive means no clear call, values can overlap the other calls; inactive means mostly above about 0.92. This is one part of the list.

Test: chemical genetic growth profiling, strain panel (AID 1159580);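 further: tested at 20 µM; growth read once vehicle control cultures reached saturation at 30 °C; 1 = growth at the plate median or of vehicle wells; lower values mean less growth of the strain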
Conditions: S. cerevisiae deletion strains, growth OD

Measured: normalized growth

CCCCCCCCCCCCCCCC(=O)OC/C=C(C)/C=C/C=C(C)/C=C/C1=C(C)CCCC1(C)C
inactive: locus YAL013W, strain DEP1, hits give low values 0.994 | locus YAL021C, strain ccr4, hits give low values 1.04 | locus YAL026C, strain drs2, hits give low values 1.02 | locus YAL030W, strain snc1, hits give low values 1.03 | locus YBL061C, strain skt5, hits give low values 1.02 | locus YBR009C, strain hhf1, hits give low values 0.995 | locus YBR021W, strain FUR4, hits give low values 0.977 | locus YBR023C, strain chs3, hits give low values 1 | locus YBR171W, strain sec66, hits give low values 1.02 | locus YBR229C, strain ROT2, hits give low values 0.992 | locus YBR231C, strain swc5, hits give low values 0.931 | locus YBR279W, strain paf1, hits give low values 1.01 | locus YCL011C, strain gbp2, hits give low values 1 | locus YCL016C, strain dcc1, hits give low values 1 | locus YCL029C, strain bik1, hits give low values 0.999 | locus YCL069W, strain vba3, hits give low values 1.01 | locus YCR088W, strain abp1, hits give low values 1.02 | locus YDL005C, strain med2, hits give low values 1.03 | locus YDL035C, strain GPR1, hits give low values 0.978 | locus YDL040C, strain nat1, hits give low values 1.01 | locus YDL074C, strain BRE1, hits give low values 1 | locus YDL101C, strain DUN1, hits give low values 0.993 | locus YDL185W, strain tfp1, hits give low values 0.992 | locus YDL192W, strain arf1, hits give low values 0.994 | locus YDR001C, strain nth1, hits give low values 1.02 | locus YDR069C, strain doa4, hits give low values 1 | locus YDR101C, strain arx1, hits give low values 1.02 | locus YDR137W, strain rgp1, hits give low values 1.03 | locus YDR150W, strain NUM1, hits give low values 1 | locus YDR159W, strain sac3, hits give low values 0.963 | locus YDR162C, strain NBP2, hits give low values 0.973 | locus YDR195W, strain ref2 1.04 | locus YDR297W, strain sur2, hits give low values 1.03 | locus YDR318W, strain mcm21, hits give low values 0.999 | locus YDR334W, strain swr1, hits give low values 1.03 | locus YDR335W, strain msn5, hits give low values 1.04 | locus YDR388W, hits give low values 1.02 | locus YDR392W, strain spt3, hits give low values 1.05 | locus YDR502C, strain sam2, hits give low values 0.994 | locus YEL003W, strain gim4, hits give low values 1.01 | locus YEL037C, strain rad23, hits give low values 1.02 | locus YEL061C, strain CIN8 (second series), hits give low values 1.02 | locus YEL061C, strain CIN8, hits give low values 0.993 | locus YER015W, strain faa2, hits give low values 1.02 | locus YER016W, strain bim1, hits give low values 1.02 | locus YER110C, hits give low values 0.985 | locus YER111C, strain swi4, hits give low values 1.02 | locus YER155C, strain BEM2 (second series), hits give low values 1.03 | locus YER155C, strain BEM2, hits give low values 0.998 | locus YER167W, strain BCK2, hits give low values 0.989 | locus YFR010W, strain ubp6, hits give low values 1.03 | locus YGL078C, strain dbp3, hits give low values 0.993 | locus YGL086W, strain mad1, hits give low values 1.01 | locus YGL167C, strain pmr1, hits give low values 1.02 | locus YGL173C, strain kem1, hits give low values 1.01 | locus YGL227W, strain vid30, hits give low values 1.01 | locus YGL240W, strain doc1, hits give low values 1.03 | locus YGL248W, strain PDE1, hits give low values 1 | locus YGL253W, strain hxk2, hits give low values 0.976 | locus YGR135W, strain pre9, hits give low values 0.929 | locus YGR252W, strain gcn5, hits give low values 1.04 | locus YHR013C, strain ard1, hits give low values 1.05 | locus YHR027C, strain rpn1, hits give low values 0.969 | locus YHR030C, strain SLT2, hits give low values 0.995 and 0.963 | locus YHR079C, strain IRE1 (second series), hits give low values 1.01 | locus YHR079C, strain IRE1, hits give low values 0.925 | locus YHR094C, strain hxt1, hits give low values 0.983 | locus YHR129C, strain ARP1, hits give low values 0.999 | locus YHR142W, strain chs7, hits give low values 1.01 | locus YHR200W, strain rpn10, hits give low values 0.998 | locus YIL066C, strain RNR3, hits give low values 0.987 | locus YIL073C, strain SPO22, hits give low values 0.879 | locus YIL125W, strain kgd1, hits give low values 0.992 | locus YIR030C, strain dcg1, hits give low values 0.989 | locus YJL092W, strain hpr5, hits give low values 1.02 | locus YJL095W, strain BCK1 (second series), hits give low values 1.03 | locus YJL095W, strain BCK1, hits give low values 0.995 and 0.989 | locus YJL115W, strain asf1, hits give low values 1.02 | locus YJL129C, strain trk1, hits give low values 1.04 | locus YJL134W, strain LCB3, hits give low values 0.991 | locus YJL154C, strain vps35, hits give low values 1.02 | locus YJL164C, strain tpk1, hits give low values 0.996 | locus YJL166W, strain qcr8, hits give low values 1.04 | locus YJL168C, strain set2, hits give low values 0.994 | locus YJL187C, strain SWE1 (second series), hits give low values 1.01 | locus YJL187C, strain SWE1, hits give low values 1.03 | locus YJR043C, strain POL32, hits give low values 0.995 | locus YJR066W, strain TOR1, hits give low values 0.901 | locus YKL009W, strain mrt4, hits give low values 0.993 | locus YKL068W, hits give low values 0.985 | locus YKL085W, strain MDH1 (second series), hits give low values 0.985 | locus YKL085W, strain MDH1, hits give low values 0.985 | locus YKL160W, strain elf1, hits give low values 1.02 | locus YKL190W, strain CNB1, hits give low values 0.998 | locus YKR001C, strain vps1, hits give low values 0.991 | locus YKR026C, strain gcn3, hits give low values 1.03 | locus YKR091W, strain srl3, hits give low values 1.01 | locus YLL001W, strain dnm1, hits give low values 1.01 | locus YLL026W, hits give low values 0.975 | locus YLL041C, strain sdh2, hits give low values 1.02 | locus YLR027C, strain aat2, hits give low values 1.01 | locus YLR039C, strain RIC1, hits give low values 1 | locus YLR058C, strain SHM2, hits give low values 0.988 | locus YLR102C, strain apc9, hits give low values 0.993 | locus YLR113W, strain HOG1, hits give low values 0.99 | locus YLR221C, strain rsa3, hits give low values 0.98 | locus YLR258W, strain gsy2, hits give low values 1 | locus YLR262C, strain YPT6 (second series), hits give low values 1.01 | locus YLR262C, strain YPT6, hits give low values 1.04 | locus YLR268W, strain sec22, hits give low values 0.996 | locus YLR320W, strain mms22, hits give low values 1 | locus YLR330W, strain CHS5, hits give low values 0.993 | locus YLR342W, strain FKS1 (second series), hits give low values 0.993 | locus YLR342W, strain FKS1, hits give low values 1.02 | locus YLR357W, strain rsc2, hits give low values 0.994 | locus YLR370C, strain arc18, hits give low values 1.02 | locus YLR371W, strain rom2, hits give low values 1 | locus YLR384C, strain iki3, hits give low values 1.02 | locus YLR418C, strain cdc73, hits give low values 0.922 | locus YML016C, strain PPZ1, hits give low values 0.994 | locus YML032C, strain rad52, hits give low values 1.01 | locus YML120C, strain ndi1, hits give low values 1.05 | locus YML124C, strain tub3, hits give low values 0.993 | locus YMR058W, strain fet3, hits give low values 0.999 | locus YMR078C, strain ctf18, hits give low values 0.996 | locus YMR125W, strain sto1, hits give low values 1.01 | locus YMR129W, hits give low values 1.01 | locus YMR205C, strain PFK2, hits give low values 1.01 | locus YMR223W, strain ubp8, hits give low values 0.959 | locus YMR231W, strain pep5, hits give low values 1.02 | locus YMR263W, strain SAP30, hits give low values 1 | locus YMR307W, strain GAS1, hits give low values 1 | locus YNL067W, strain RPL9B, hits give low values 1.02 | locus YNL071W, strain lat1, hits give low values 0.97 | locus YNL153C, strain GIM3, hits give low values 1.04 | locus YNL183C, strain NPR1, hits give low values 0.967 | locus YNL209W, strain ssb2, hits give low values 0.991 | locus YNL233W, strain BNI4, hits give low values 0.994 | locus YNL248C, strain rpa49, hits give low values 1.05 | locus YNL250W, strain rad50, hits give low values 1.01 | locus YNL271C, strain bni1, hits give low values 0.995 | locus YNL298W, strain CLA4, hits give low values 1 | locus YNL307C, strain MCK1, hits give low values 0.989 | locus YNL322C, strain KRE1 (second series), hits give low values 1.04 | locus YNR049C, strain mso1, hits give low values 1.02 | locus YNR052C, strain pop2, hits give low values 0.998 | locus YOL012C, strain htz1 0.785 | locus YOL147C, strain pex11, hits give low values 0.991 | locus YOR001W, strain rrp6, hits give low values 1.05 | locus YOR061W, strain CKA2, hits give low values 0.99 | locus YOR069W, strain VPS5, hits give low values 0.992 | locus YOR070C, strain gyp1, hits give low values 1.01 | locus YOR080W, strain dia2, hits give low values 1.02 | locus YOR083W, strain WHI5, hits give low values 0.984 | locus YOR106W, strain vam3, hits give low values 0.962 | locus YOR136W, strain idh2, hits give low values 1 | locus YOR144C, strain elg1, hits give low values 0.99 | locus YOR184W, strain ser1, hits give low values 0.991 | locus YOR231W, strain MKK1, hits give low values 0.974 | locus YOR265W, strain rbl2, hits give low values 1.02 | locus YOR270C, strain vph1, hits give low values 1.05 | locus YOR290C, strain snf2, hits give low values 1.03 | locus YOR316C, strain cot1, hits give low values 0.992 | locus YPL051W, strain arl3, hits give low values 1.02 | locus YPL078C, strain atp4, hits give low values 1.01 | locus YPL106C, strain sse1, hits give low values 1.07 | locus YPL240C, strain hsp82, hits give low values 1.01 | locus YPL256C, strain CLN2, hits give low values 0.916 | locus YPR119W, strain clb2, hits give low values 0.998 | locus YPR141C, strain kar3, hits give low values 0.983 | locus YPR163C, strain tif3, hits give low values 1 | locus YPR167C, strain met16, hits give low values 0.992 | strain wtn01, hits give low values 0.972
